The values below come from PubChem BioAssay (Tox21).

The nature of assay [1]: cAMP Responsive Elements (CRE) small molecule antagonists, cell-based qHTS assay: qHTS cell viability counter screen (AID 2060913). Further: nearly all actives have a fitted effect of over 40% in size. Particulars: CRE-bla HEK293T viability, CellTiter-Glo luminescence, 5 h; series mostly up to 92.4 µM. In outline: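 Cytotoxicity read in the same wells as the CRE-bla HEK293T antagonist assay: after 3 h compound with 0.25 uM NKH477 final and 2 h beta-lactamase substrate, CellTiter-Glo luminescence measured.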

The nature of assay [2]: cAMP Responsive Elements (CRE) small molecule agonists, cell-based qHTS assay: qHTS cell viability counter screen (AID 2060914). Further: nearly all actives have a fitted effect of over 50% in size. As to conditions: CRE-bla HEK293T viability, CellTiter-Glo luminescence, 5 h; series mostly up to 92.4 µM. The procedure, abridged: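 Cells are seeded and incubated 18 h, treated with compounds in DMSO for 3 h, read for the bla reporter, then given CellTiter-Glo; luminescence is measured after 30 min at room temperature.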

Results filed as inconclusive are left out. A call without a number means that no potency is given here. Active and inactive are the calls of the source. The call rests on the fitted dose curve; in most records, active means well fitted cell-killing curve with a large enough effect in the repeat runs; inconclusive means weak or mixed curves, or effect the other way; inactive means flat fitted curve, though single readings scatter.

`Cc1ccc(Cl)cc1N`: the Potency entry in assay [1] and in assay [2] was “inactive” in each case.
With `CCN(CC)CCOC(=O)C1(c2ccccc2)CCCC1`, the Potency entry in assay [1] and in assay [2] was “inactive” in each case.
Take `NC(=O)NC(=O)Cc1ccccc1`: the Potency entry in assay [1] and in assay [2] was “inactive” in each case.
Consider `CC/C=C\C/C=C\C/C=C\CCCCCCCC(=O)OCC`, for which the Potency entry in assay [1] and in assay [2] was “inactive” throughout.
In the case of `NC(=O)OCC(COC(N)=O)c1ccccc1`, the Potency result in assay [1] and in assay [2] was “inactive” throughout.
`CCCCCCCCCCC1CO1` (centres undefined): the Potency result in assay [1] and in assay [2] was “inactive” each time.
Turning to `CC(C)CCCCCCCCCCCCCCC(=O)O`, the Potency result in assay [1] and in assay [2] was “inactive” each time.
As to `CC(C)=CCC/C(C)=C/C(=O)O`, the Potency result in assay [1] and in assay [2] was “inactive” each time.
Consider `CCOC(=O)C(C)Oc1ccc(Oc2cnc3cc(Cl)ccc3n2)cc1` (centres undefined), for which the Potency entry in assay [1] and in assay [2] was “inactive” each time.
For the compound `OCC(F)(F)F`, the Potency result in assay [1] and in assay [2] was “inactive” throughout.
Turning to `CCOC(=O)Nc1ccc(NCc2ccc(F)cc2)nc1N`, the Potency result in assay [1] and in assay [2] was “inactive” in each case.
For `O=C1c2ccccc2C(=O)c2c1ccc(O)c2O`, the Potency entry in assay [1] and in assay [2] was “inactive” throughout.
`CC(=O)OC1C2(C)CCC(C2)C1(C)C` (centres undefined): the Potency entry in assay [1] and in assay [2] was “inactive” in each case.
Turning to `CCCCCCCCOCCCN`, the Potency result in assay [1] and in assay [2] was “inactive” each time.
With `CC(=O)OC/C=C(/C)CCC=C(C)C`, the Potency result in assay [1] and in assay [2] was “inactive” in each case.
Turning to `Cc1ccncc1`, the Potency entry in assay [1] and in assay [2] was “inactive” in each case.
Turning to `C1CCCNCC1`, the Potency entry in assay [1] and in assay [2] was “inactive” in each case.
As to `CC(=O)OC(C(=O)c1ccccc1)c1ccccc1` (centres undefined), the Potency result in assay [1] and in assay [2] was “inactive” in each case.
For the compound `COC(=O)/C=C/C(C)=C\C=C\C(C)=C\C=C\C=C(C)\C=C\C=C(C)\C=C\C(=O)O`, the Potency result in assay [1] and in assay [2] was “inactive” throughout.
`N=C(N)c1ccccc1`: the Potency entry in assay [1] and in assay [2] was “inactive” throughout.
Turning to `C=CC(=O)OCCCCCCCC`, the Potency entry in assay [1] and in assay [2] was “inactive” each time.
Consider `C[C@]12CC[C@@H]3c4ccc(O)cc4C[C@@H](CCCCCCCCCS(=O)CCCC(F)(F)C(F)(F)F)[C@H]3[C@@H]1CC[C@@H]2O` (some centres undefined), for which the Potency result in assay [1] and in assay [2] was “inactive” in each case.
